# According to PubChem BioAssay AID488969 (Vanderbilt High Throughput Screening Facility, 2010):
# The full ranking holds about 110,000 compounds; the median of “z-score” is about -0.1, and the highest 2% start at about 2. Only a selection was taken, and the highest values are over-represented in it overall. Activity calls are given as the source filed them.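 How the source made its calls: active means z-score in the third read window above 3 or below -3; inactive means the rest.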
# Target: Metabotropic glutamate receptor 8 (Rattus norvegicus) (UniProt P70579)
# Sequence (P70579 whole entry, looked up): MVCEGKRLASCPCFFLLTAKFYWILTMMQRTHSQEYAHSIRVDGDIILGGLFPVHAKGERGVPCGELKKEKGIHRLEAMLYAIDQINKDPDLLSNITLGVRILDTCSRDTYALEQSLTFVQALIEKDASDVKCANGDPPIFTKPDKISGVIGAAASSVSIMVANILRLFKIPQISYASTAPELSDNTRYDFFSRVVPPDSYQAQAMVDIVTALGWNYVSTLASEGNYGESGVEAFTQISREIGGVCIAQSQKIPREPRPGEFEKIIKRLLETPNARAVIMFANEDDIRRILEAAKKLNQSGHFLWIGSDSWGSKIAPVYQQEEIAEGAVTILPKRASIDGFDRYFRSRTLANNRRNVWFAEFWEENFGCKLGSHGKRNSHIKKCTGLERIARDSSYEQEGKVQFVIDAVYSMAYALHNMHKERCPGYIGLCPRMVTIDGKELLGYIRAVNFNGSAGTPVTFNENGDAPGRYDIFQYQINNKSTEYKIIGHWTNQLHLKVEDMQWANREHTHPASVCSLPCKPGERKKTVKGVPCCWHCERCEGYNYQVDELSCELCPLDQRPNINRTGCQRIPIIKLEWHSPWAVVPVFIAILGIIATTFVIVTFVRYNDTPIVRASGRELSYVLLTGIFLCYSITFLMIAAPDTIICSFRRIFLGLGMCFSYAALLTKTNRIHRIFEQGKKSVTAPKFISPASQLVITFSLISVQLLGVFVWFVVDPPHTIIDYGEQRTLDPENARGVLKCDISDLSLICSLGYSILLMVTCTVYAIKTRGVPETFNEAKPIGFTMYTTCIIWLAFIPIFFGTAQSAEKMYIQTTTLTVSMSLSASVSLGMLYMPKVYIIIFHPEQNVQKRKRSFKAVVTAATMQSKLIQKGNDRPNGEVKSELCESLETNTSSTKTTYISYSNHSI
# Assay: mGluR8 Gi/Go-coupled signaling modulation – cell-based, rat, thallium flux, HTS, primary screen (AID 488969)
# Settings: HEK293 rat mGluR8, GIRK (G protein-gated inwardly rectifying potassium channel) thallium flux, FluoZin2; at 10 µM; stronger effect = higher value; submaximal glutamate (EC20) added with thallium
row,Structure (SMILES),z-score
1,COc1ccc(C(=O)NC(=S)Nc2ccccc2F)cc1,0.595
2,CC1CC(C)CN(CC(=O)Nc2ccc3c(c2)OCCO3)C1 (stereo not drawn),-0.603
3,COc1ccccc1N1CCN(C(=O)c2cc(-c3ccco3)on2)CC1,-0.34
4,CCCSc1nnc(-c2cnn(-c3ccccc3)c2-n2cccc2)n1C,-0.0552
5,O=C(NC(=S)Nc1ccccc1N1CCOCC1)c1ccco1,9.71 (active)
6,CCOC(=O)CSC1=C(C#N)C(=O)NC(c2ccc(OC)cc2)S1 (stereo not drawn),0.083
7,COc1cc(C(=S)N2CCCCC2)ccc1O,0.0785
8,COc1ccc2c(c1)NC1(O)c3ccccc3C(=O)C21O (stereo not drawn),0.297
9,CC(=O)c1c(C)[nH]c(C(=O)CSc2ncnc3sc(-c4ccccc4)cc23)c1C,5.38 (active)
10,Cc1ccc(Nc2nc(N)nc(CC#N)n2)cc1,0.115
11,Cc1cc(C)nc(Sc2ncnc3sc4c(c23)CCC4)n1,5.12 (active)
12,CC/C(=N\NC(=O)c1csc(C)c1C)c1cccs1,1.32
13,CCC(C)C(=O)Nc1nc(C)c(-c2csc(Nc3ccccc3OC)n2)s1 (stereo not drawn),-0.407
14,CCOC(=O)C(C)Sc1nnc(Cc2cc(=O)[nH]c(=O)[nH]2)n1-c1ccc(OCC)cc1 (stereo not drawn),0.465
15,Cc1n[nH]c(C)c1S(=O)(=O)N(CC(=O)Nc1ccc2c(c1)OCCO2)c1ccc(C(C)C)cc1,-0.193
16,Cc1ccc(N2CN=C(c3ccccc3)NC2=S)cc1,0.328
17,CCCCn1c(SCC(=O)N2CCC(C)CC2)nc2ccsc2c1=O,-1.86
18,O=C(c1ccccc1)N1CCCc2ccccc21,3.33 (active)
19,O=C(Nc1nc(=O)c2ccccc2s1)c1ccc(F)cc1,16.3 (active)
20,CCCNC(=S)Nc1ccc(Oc2ccccc2)cc1,0.463
21,CCc1cc(C(=O)N=Nc2c(O)[nH]c3ccc([N+](=O)[O-])cc23)c2ccccc2n1,-0.481
22,Cc1cccc(-n2c(C)n[nH]c2=S)c1,-0.139
23,O=c1c2ccccc2nc(-c2cccc(Cl)c2)n1O,1.74
24,Cc1cc(C)n(S(=O)(=O)c2ccc(C(C)(C)C)cc2)n1,-1.41

row,Structure (SMILES),z-score
1,CC(C)(C)CC(=O)NC(=S)Nc1ccccc1C(F)(F)F,0.863
2,S=c1sc2c(N3CCN(Cc4ccccc4)CC3)ncnc2n1-c1ccccc1,0.467
3,COC(=O)c1ccccc1NC(=S)NC(=O)c1ccc(C)cc1,2.94
4,Cc1ccc(/C([O-])=C(/C(=S)NCc2ccco2)[n+]2ccccc2)cc1,-0.112
5,COc1ccc2c(c1)c1nc3ccccc3nc1n2CC(=O)OC(C)C,0.485
6,Cn1cc(Cl)c(C(=O)Nc2nc3ccc(Cl)cc3s2)n1,0.119
7,O=C(Nc1ncc2c(n1)-c1ccccc1CC2)c1ccccc1,-0.277
8,COc1ccc(OC)c(-c2cc(C(F)(F)F)c3c(n2)sc2c(O)cc(=O)[nH]c23)c1,-0.747
9,CCOC(=O)c1[nH]c(C)c(C(=O)NC2CCCCCC2)c1C,0.781
10,COc1nc(N/N=C/c2ccc(-c3ccccc3[N+](=O)[O-])o2)nc(N2CCOCC2)n1,-0.309
11,C=CCCC(=O)Nc1nc(C)c(-c2csc(Nc3ccc(Cl)cc3Cl)n2)s1,-0.203
12,CNc1ccccc1-n1ccc(-c2ccccc2)n1,1.11
13,O=C(COC(=O)c1cccnc1Nc1cccc(C(F)(F)F)c1)NC1CCS(=O)(=O)C1 (stereo not drawn),-0.275
14,CCCCN(CCCC)C(=S)NC(=O)C(C)(C)C,5.35 (active)
15,CC(C)CCn1c(Oc2ccc(Cl)cc2)nc2c1c(=O)n(C)c(=O)n2C,-0.037
16,COc1ccccc1CNC(=O)CSc1ccc(Br)cc1,0.558
17,COc1ccccc1-n1c(SCC(=O)N2CCCCC2)nnc1-c1ccccc1O,-0.514
18,Cc1ccc(CSc2ncnc3c2cnn3Cc2ccccc2)cc1,-0.449
19,CS(=O)(=O)c1ccc2nc(NC(=O)C3C4C=CC(C4)C3C(=O)O)sc2c1 (stereo not drawn),4.92 (active)
20,CC1=NN2C(=N)/C(=C\c3ccc(SCc4ccccc4)o3)C(=O)N=C2S1,-0.21
21,COC(=O)/C(=C/c1cccnc1)NC(=O)c1ccccc1,-0.0328
22,Cc1ccc(Cn2c(SCC(C)C)nc3c2c(=O)n(C)c(=O)n3C)cc1,-0.493
23,COc1ccc(/C=C2\CCCc3c2nc2ccccc2c3C(=O)OCC(=O)c2c(N)n(C)c(=O)n(C)c2=O)cc1,-0.224
24,Cc1ccc(C(=O)Nc2cccnc2)cc1S(=O)(=O)N1CCOCC1,0.265

row,Structure (SMILES),z-score
1,COc1cc2cnncc2cc1OC,3.21 (active)
2,CCOC(=O)c1c(C)[nH]c(C(=O)COC(=O)CNC(=O)c2ccc(Br)cc2)c1C,-0.279
3,O=C(NCc1ccccc1)C(=O)Nc1nc(C23CC4CC(CC(C4)C2)C3)cs1,3.44 (active)
4,CCOc1ccc2nc(NC(=O)c3ccoc3C)sc2c1,-0.855
5,NC(=S)N/N=C/c1ccc(-c2cc(Cl)ccc2Cl)o1,2.21
6,CCNC(=O)NC(=O)C(C)Sc1nc2cc(C(=O)OC)ccc2c(=O)n1-c1ccccc1 (stereo not drawn),0.204
7,CC(=O)Nc1c(-c2ccccc2)nc2ncccn12,2.69
8,S=C(Nc1ccc(Oc2ccccc2)cc1)NC1CCCCCC1,0.425
9,CCOC(=O)c1c(C)oc2c1cc(O)c1ccccc12,-0.493
10,Cc1ccc(-c2nnc3n2CCCCC3)cc1,0.0634
11,CCc1ccc(-c2nc(CN3CCCC(C(=O)NCCc4ccc(OC)c(OC)c4)C3)c(C)o2)cc1 (stereo not drawn),2.2
12,Cc1sc(NC(=O)c2ccco2)c(C(=O)c2ccc(Cl)cc2)c1C,-0.135
13,O=C(Nc1ccc2c(c1)OCO2)N1CCN(c2ccccc2Cl)CC1,-0.291
14,CCNCCNC(=O)c1c(O)c2ccccc2n(CC)c1=O,-0.289
15,O=[N+]([O-])c1ccc(N2CCCCC2)cc1NCCOc1ccccc1,0.0562
16,CC(C)[C@H](NC(=O)c1ccccc1)C(=O)OCC(=O)N1CCCc2ccccc21,0.0154
17,O=C(NCc1ccco1)c1ccccc1F,0.717
18,CNC(=O)c1c(N)sc2c1CCCCC2,0.209
19,CCOC(=O)c1c(C)nc2sc(C(N)=O)c(N)c2c1-c1ccccc1,-1.25
20,CCOC(=O)c1c(NC(=S)Nc2cccc(C)c2)sc2c1CC(C)(C)SC2,0.0638
21,Cc1ccc(NC(=S)N2CCN(Cc3ccc4c(c3)OCO4)CC2)c(C)c1,-0.407
22,Cc1cnc(NC(=O)COc2ccccc2Cl)s1,3.06 (active)
23,Cc1csc2nc(CNS(=O)(=O)N(C)C)cn12,-0.402
24,CCCn1c(C)cc(/C=C(\C#N)C(=O)OCC(=O)Nc2cccc(OC)c2)c1C,3.42 (active)

row,Structure (SMILES),z-score
1,COc1ccc(/C=C(/C(=O)c2ccc(Cl)cc2Cl)n2cncn2)cc1,0.0171
2,Cc1nnc(N(Cc2ccccc2)C(=O)c2cnccn2)s1,0.0216
3,CCCc1ccc(OCC(=O)NNC(=S)NC(=O)c2ccco2)cc1,5.78 (active)
4,Cn1c(N2CCCC2)nc2c1c(=O)n(Cc1ccc(Cl)cc1)c(=O)n2C,3.05 (active)
5,CCOc1cc2[nH]c(=O)n(CCCCC(=O)N3CCCCCC3)c(=O)c2cc1OCC,2.21
6,COc1cccc(C2C(C#N)=C(N)Oc3c2oc(CO)cc3=O)c1 (stereo not drawn),-1.28
7,S=C(Nc1ccccc1)Nc1nc2ccccc2n1CCOc1ccc(Cl)cc1,1.72
8,CCCC(=O)NC(=S)Nc1ccc(N2CCOCC2)c(Cl)c1,0.242
9,NCCCCCc1nnc(SCc2ccccc2Cl)o1,1.74
10,CSc1nc(C)cc(OCC(=O)N2CCOCC2)n1,0.387
11,CC(C)(C)/C(O)=C/c1nc2ccccc2[nH]c1=O,-0.317
12,CC1CC(C)CN(Cc2nc(N)nc(Nc3ccccc3)n2)C1 (stereo not drawn),0.639
13,CN(C)/C=C1/N=C(c2ccccc2)OC1=O,-0.23
14,Fc1cccc2sc(Nc3nnc(-c4ccco4)o3)nc12,16 (active)
15,CC1(C)Cc2nc3sc4c(SCC(=O)NCc5ccco5)ncnc4c3cc2CO1,-0.999
16,O=C(COC(=O)CN1C(=O)c2ccccc2C1=O)Nc1ncc(Cl)cc1Cl,0.719
17,CCn1c(=O)n(CC)c2cc([N+](=O)[O-])ccc21,-0.0668
18,COc1ccc(C)cc1NC1=C(Cl)C(=O)N(C2CCCCC2)C1=O,-0.0567
19,O=C1c2ccccc2NC(c2ccc(-c3cccc(Cl)c3)o2)N1O (stereo not drawn),2.57
20,CCn1c(O)c(N=NC(=O)CNc2cccc(C)c2)c2ccccc21,1.4
21,CCN(CC)C(=O)CSc1nnc(CCNC(=O)OC(C)(C)C)o1,0.491
22,C/C(CC(=O)Nc1ccccn1)=N\NC(=O)c1ccc2ccccc2c1,-0.53
23,Cc1ccc(-n2c(Cc3cccn3C)nnc2SCC(=O)Nc2cc(C)on2)cc1,-0.345
24,Cc1nn(CC(=O)Nc2ccc(S(=O)(=O)N(C)C)cc2)c(C)c1[N+](=O)[O-],-0.0283

row,Structure (SMILES),z-score
1,CCCC(=O)Nc1ccc(NC(=O)C23CC4CC(CC(C4)C2)C3)cn1,5.76 (active)
2,CCOC(=O)C1=C(C)OC(N)=C(C#N)C1c1cc(F)ccc1F (stereo not drawn),-2.09
3,CCc1ccc2c(c1)C(=O)c1ccccc1C2=O,-0.389
4,Cc1ccc(NC(=O)CSc2nc3ccccc3c(=O)n2CCCN2CCCCC2)cc1C,0.975
5,O=C(CN1CCOCC1)Nc1ccc(Oc2ccc(NC(=O)CN3CCOCC3)cc2)cc1,-0.278
6,Cc1noc(C)c1C(=O)OC(C(=O)NC1CCCC1)c1ccc(F)cc1 (stereo not drawn),0.659
7,CCCCNC(=S)Nc1ccccc1F,0.54
8,O=C(NCCN1CCN(Cc2ccccc2)CC1)c1cc2c(=O)[nH]c3ccccc3c2s1,2.15
9,COc1cc(OC)cc(C(=O)NC(=S)Nc2ccc3c4c(cccc24)CC3)c1,0.967
10,CCOC(=O)c1c(C)n(C)c2ccc(O)c(CN3CCN(C)CC3)c12,0.0797
11,N#Cc1c(N)sc2c1CCN(CCc1ccccc1)C2,0.208
12,Cc1cccc(OCC(O)CN2C(C)(C)CC(O)CC2(C)C)c1C (stereo not drawn),1.1
13,CCc1ccccc1N(C)C(=O)CCc1nc(-c2ccc(C)cc2)no1,2.44
14,O=C(NCc1ccc2c(c1)OCO2)C1CCCN1C(=O)Nc1cccc(F)c1 (stereo not drawn),0.725
15,COc1c2occc2c(OC)c2c(=O)cc(C(F)(F)F)oc12,2.92
16,Cc1cc2[nH]c(=S)[nH]c2cc1C,0.151
17,Cc1cc(N2CCOCC2)nc2ccc(NC(=O)CCC(=O)N3CCC(C)CC3)cc12,0.27
18,O=C(CS(=O)(=O)c1ccc2ccccc2c1)Nc1ccccc1Cl,-0.351
19,CCCCC(=O)Nc1ccc(C(=O)NNC(=O)c2ccc(C)c(Br)c2)cc1,-0.00519
20,Cc1ccc(NC(=O)COC(=O)C2CCC(=O)N2)c(S(=O)(=O)N2CCOCC2)c1 (stereo not drawn),-0.196
21,CCc1nc(SCC(=O)Nc2cc(C)on2)c2c(C)c(C)sc2n1,-0.346
22,O=[N+]([O-])c1ccc(OCCN2CCCCCC2)cc1,0.121
